From PubChem BioAssay
For some assays here: Entries with a potency or affinity are not part of this list. Active and inactive are the calls of the source. Unless noted, the limit is not given here; nearly all actives have IC50 up to about 0.98 µM.

System: not listed separately
Test: inhibition of 3D7 malaria parasite growth – strain 3D7 (AID 2306; call rule not given here;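 also: 0% = DMSO wells and 100% = chloroquine plus artemisinin control wells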)
Conditions: P. falciparum 3D7 erythrocytic growth, LDH absorbance, 72 h; at 2 µM; stronger effect = higher value

Growth inhibition, active:
O=C(NCCCCCN1CCC(c2c[nH]c3ccccc23)CC1)Nc1ccc(Cl)c(Cl)c1 92%
O=C(NCCCN1CCC(Cc2ccccc2)CC1)c1cc2c(Cl)nc3ccccc3c2s1 98%
Cc1ccc(NC(=O)c2ccc3ncccc3c2)cc1OC1CCN(Cc2ccco2)C1 (stereo not given) 86%
COc1ccc(CCN2CCC(NCc3cccc(N(C)C)c3)CC2)cc1 98%
O=C(c1cc(-c2ccco2)[nH]n1)N1CCN(S(=O)(=O)c2ccc(Cl)cc2)CC1 96%
O=[N+]([O-])c1cccc(CNCC2CCN(CCc3ccccc3)CC2)c1 98%
C[C@H](Cc1ccc(OCCCCCCCOc2ccc(C[C@@H](C)NC[C@H](O)c3cccc(Cl)c3)cc2)cc1)NC[C@H](O)c1cccc(Cl)c1 99%
COc1cccc(CN2CCCN(Cc3cccc(NC(=O)c4ccc(Cl)c(Cl)c4)c3)CC2)c1 89%
Cc1nc(N)nc(N)c1OCCCOc1ccccc1Br 94%
CC(=O)Nc1cccc(C(=O)Nc2cccc(-c3ccc(-c4nc5ccc(C(F)(F)F)cc5[nH]4)s3)c2)c1 98%
CS(=O)(=O)CCNCc1ccc(-c2ccc3c(Nc4ccc(Cl)cc4F)ccnc3c2)o1 99%
O=C(Nc1ccc(C(F)(F)F)cc1)c1ccc(S(=O)(=O)NC2CCN(CC3CCCCC3)C2)cc1 (stereo not given) 99%
CCOc1c(Br)cc(Br)cc1CNCCCCNc1nc2ccccc2[nH]1 101%
CCc1ccc2nc(-c3ccc(F)cc3)nc(SCC(=O)Nc3sc(C)c(C)c3C#N)c2c1 98%
CCOc1ncccc1CN1CCC(N2CCc3cc(NC(=O)c4ccco4)ccc32)C1 (stereo not given) 90%
Cc1cc(NCCc2ccc(O)cc2)nc(NCC(c2ccccc2)c2ccccc2)n1 102%
CN1CCN(c2ccc(Nc3nc(N)c4ccn(C5CCC5)c4n3)cc2)CC1 93%
CCN1C(=O)C(CC(=O)Nc2cccc(Cl)c2)N(Cc2ccc(OC)c(OC)c2)C1=S (stereo not given) 100%
Cc1cc(N2CCCC2)nc(Nc2ccc(NC(=O)Cc3ccccc3)cc2)n1 102%
Cc1ccc(C(=O)Nc2cc(C(F)(F)F)cc(C(F)(F)F)c2)cc1[N+](=O)[O-] 101%
CC(=O)N(C)C1CCN(Cc2cccc(-c3ccc(-c4nc5ccc(C(F)(F)F)cc5[nH]4)cc3)c2)C1 (stereo not given) 100%
CC(C)Oc1cc2c(cc1NS(=O)(=O)c1ccc(-c3ccc(Cl)s3)cc1F)CCN(C)CC2 99%
O=S(=O)(Nc1ccc2nccc(N3CCNCC3)c2c1)c1ccc(-c2ccccc2)cc1 101%
C=CCN1C(=O)CN(S(=O)(=O)c2ccc(-n3nc(C)cc3C)cc2)C1=S 93%
COc1ccccc1CCNc1nccc(N[C@@H](Cc2ccccc2)C(=O)NCc2cccs2)n1 90%
Cn1cncc1C(=O)NC1CCN(c2ccnc(Nc3ccc(F)cc3)n2)C1 (stereo not given) 97%
NS(=O)(=O)c1ccc(CNc2ccc3ncc(-c4ccc(OC(F)(F)F)cc4)n3n2)cc1 97%
COc1cc(NC(=O)c2sc(-c3ccc(Cl)cc3)cc2NC(=O)N2CCCC2)ccc1OCCN1CCCC1 101%
Cn1c(NCc2cc(F)cc3c2OCOC3)nc2cc(Nc3ccnc(Nc4cccc(CS(C)(=O)=O)c4)n3)ccc21 102%
O=C(C=NO)Nc1ccccc1[N+](=O)[O-] 99%
C/C=C/C=C/C1=NCCc2cc(OCCC)ccc21 87%
O=C(Nc1ccc(N2CCCN(Cc3cccc(F)c3)CC2)cc1)c1ccccc1 95%
N#Cc1ccc(N2CCN(Cc3ccc(-c4ccc(-c5nc6ccccc6[nH]5)s4)cc3)CC2)nc1 99%
Clc1ccc(Nc2nc(NCc3ccccc3)nc(N/N=C/c3ccccn3)n2)cc1 99%
O=C(Nc1cccc(CN2CCCN(Cc3ccc(O)cc3)CC2)c1)c1cccc(C(F)(F)F)c1 101%
COc1ccc(S(=O)(=O)Nc2ccc(C(=O)NCc3ccc(C(F)(F)F)cc3)cc2)cc1N1CCN(CC2CC2)CC1 95%
c1cncc(NCc2ccc(-c3cc4ccncc4cc3OC3CCNCC3)s2)c1 100%
COc1cccc(NC(=O)NC2CCN(c3ccnc(Nc4cc(OC)c(OC)c(OC)c4)n3)C2)c1 (stereo not given) 95%
c1csc(-c2nc(N3CCCC3)ncc2-c2ccsc2)n1 89%
N#Cc1cccc(NC(=O)c2ccc(S(=O)(=O)NCC3CCCN3CC3CCCCC3)cc2)c1 (stereo not given) 88%

Biological target: Calcium-dependent protein kinase 1 (Plasmodium falciparum (isolate 3D7)) (UniProt P62344)
Test: PfCDPK1 kinase inhibitors, biochemical, TCAMS library (AID 1159585);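 also: inhibitors leave more ATP so luminescence rises with inhibition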
Conditions: recombinant PfCDPK1, Kinase-Glo ATP depletion luminescence

Calcium-dependent protein kinase 1 (Plasmodium falciparum (isolate 3D7)), sequence (P62344 whole entry, looked up): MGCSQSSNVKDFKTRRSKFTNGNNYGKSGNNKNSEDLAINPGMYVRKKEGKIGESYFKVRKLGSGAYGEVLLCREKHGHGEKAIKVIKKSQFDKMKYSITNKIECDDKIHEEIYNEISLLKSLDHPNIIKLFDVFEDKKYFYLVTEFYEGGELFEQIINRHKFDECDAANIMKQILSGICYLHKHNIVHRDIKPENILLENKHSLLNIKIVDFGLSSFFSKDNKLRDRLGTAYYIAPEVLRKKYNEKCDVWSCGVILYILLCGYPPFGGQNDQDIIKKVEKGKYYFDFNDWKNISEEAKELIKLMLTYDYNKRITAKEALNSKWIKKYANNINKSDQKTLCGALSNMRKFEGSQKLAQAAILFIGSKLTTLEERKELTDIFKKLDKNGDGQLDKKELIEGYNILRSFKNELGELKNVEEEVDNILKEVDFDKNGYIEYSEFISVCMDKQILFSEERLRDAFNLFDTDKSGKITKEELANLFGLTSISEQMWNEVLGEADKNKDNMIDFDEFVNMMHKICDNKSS

outcome, inactive:
O=C(NCCCCCN1CCC(c2c[nH]c3ccccc23)CC1)Nc1ccc(Cl)c(Cl)c1
O=C(NCCCN1CCC(Cc2ccccc2)CC1)c1cc2c(Cl)nc3ccccc3c2s1
Cc1ccc(NC(=O)c2ccc3ncccc3c2)cc1OC1CCN(Cc2ccco2)C1 (stereo not given)
COc1ccc(CCN2CCC(NCc3cccc(N(C)C)c3)CC2)cc1
O=C(c1cc(-c2ccco2)[nH]n1)N1CCN(S(=O)(=O)c2ccc(Cl)cc2)CC1
O=[N+]([O-])c1cccc(CNCC2CCN(CCc3ccccc3)CC2)c1
C[C@H](Cc1ccc(OCCCCCCCOc2ccc(C[C@@H](C)NC[C@H](O)c3cccc(Cl)c3)cc2)cc1)NC[C@H](O)c1cccc(Cl)c1
COc1cccc(CN2CCCN(Cc3cccc(NC(=O)c4ccc(Cl)c(Cl)c4)c3)CC2)c1
Cc1nc(N)nc(N)c1OCCCOc1ccccc1Br
CC(=O)Nc1cccc(C(=O)Nc2cccc(-c3ccc(-c4nc5ccc(C(F)(F)F)cc5[nH]4)s3)c2)c1
CS(=O)(=O)CCNCc1ccc(-c2ccc3c(Nc4ccc(Cl)cc4F)ccnc3c2)o1
O=C(Nc1ccc(C(F)(F)F)cc1)c1ccc(S(=O)(=O)NC2CCN(CC3CCCCC3)C2)cc1 (stereo not given)
CCOc1c(Br)cc(Br)cc1CNCCCCNc1nc2ccccc2[nH]1
CCc1ccc2nc(-c3ccc(F)cc3)nc(SCC(=O)Nc3sc(C)c(C)c3C#N)c2c1
CCOc1ncccc1CN1CCC(N2CCc3cc(NC(=O)c4ccco4)ccc32)C1 (stereo not given)
Cc1cc(NCCc2ccc(O)cc2)nc(NCC(c2ccccc2)c2ccccc2)n1
CN1CCN(c2ccc(Nc3nc(N)c4ccn(C5CCC5)c4n3)cc2)CC1
CCN1C(=O)C(CC(=O)Nc2cccc(Cl)c2)N(Cc2ccc(OC)c(OC)c2)C1=S (stereo not given)
Cc1cc(N2CCCC2)nc(Nc2ccc(NC(=O)Cc3ccccc3)cc2)n1
Cc1ccc(C(=O)Nc2cc(C(F)(F)F)cc(C(F)(F)F)c2)cc1[N+](=O)[O-]
CC(=O)N(C)C1CCN(Cc2cccc(-c3ccc(-c4nc5ccc(C(F)(F)F)cc5[nH]4)cc3)c2)C1 (stereo not given)
CC(C)Oc1cc2c(cc1NS(=O)(=O)c1ccc(-c3ccc(Cl)s3)cc1F)CCN(C)CC2
O=S(=O)(Nc1ccc2nccc(N3CCNCC3)c2c1)c1ccc(-c2ccccc2)cc1
C=CCN1C(=O)CN(S(=O)(=O)c2ccc(-n3nc(C)cc3C)cc2)C1=S
COc1ccccc1CCNc1nccc(N[C@@H](Cc2ccccc2)C(=O)NCc2cccs2)n1
Cn1cncc1C(=O)NC1CCN(c2ccnc(Nc3ccc(F)cc3)n2)C1 (stereo not given)
NS(=O)(=O)c1ccc(CNc2ccc3ncc(-c4ccc(OC(F)(F)F)cc4)n3n2)cc1
COc1cc(NC(=O)c2sc(-c3ccc(Cl)cc3)cc2NC(=O)N2CCCC2)ccc1OCCN1CCCC1
Cn1c(NCc2cc(F)cc3c2OCOC3)nc2cc(Nc3ccnc(Nc4cccc(CS(C)(=O)=O)c4)n3)ccc21
O=C(C=NO)Nc1ccccc1[N+](=O)[O-]
C/C=C/C=C/C1=NCCc2cc(OCCC)ccc21
O=C(Nc1ccc(N2CCCN(Cc3cccc(F)c3)CC2)cc1)c1ccccc1
N#Cc1ccc(N2CCN(Cc3ccc(-c4ccc(-c5nc6ccccc6[nH]5)s4)cc3)CC2)nc1
Clc1ccc(Nc2nc(NCc3ccccc3)nc(N/N=C/c3ccccn3)n2)cc1
O=C(Nc1cccc(CN2CCCN(Cc3ccc(O)cc3)CC2)c1)c1cccc(C(F)(F)F)c1
COc1ccc(S(=O)(=O)Nc2ccc(C(=O)NCc3ccc(C(F)(F)F)cc3)cc2)cc1N1CCN(CC2CC2)CC1
c1cncc(NCc2ccc(-c3cc4ccncc4cc3OC3CCNCC3)s2)c1
COc1cccc(NC(=O)NC2CCN(c3ccnc(Nc4cc(OC)c(OC)c(OC)c4)n3)C2)c1 (stereo not given)
c1csc(-c2nc(N3CCCC3)ncc2-c2ccsc2)n1
N#Cc1cccc(NC(=O)c2ccc(S(=O)(=O)NCC3CCCN3CC3CCCCC3)cc2)c1 (stereo not given)
